The values that follow come from PubChem BioAssay AID588855 (National Center for Advancing Translational Sciences (NCATS), 2011).

Out of some 410,000 compounds screened, about 5,000 (1.2%) were called active. Not shown: some 13% with an inconclusive outcome. The call rests on the fitted dose curve; in most records, active means well fitted inhibition curve with a large enough effect; inconclusive means small, poorly fitted or top-dose-only effect; inactive means no such curve, though single readings can be large or run the other way. What follows is part of a selection rich in actives, with near analogues and random picks from the rest. Entries that show only a call come without a potency.
Potency means the concentration at half of the fitted maximal effect.

This test in a line: qHTS for Inhibitors of TGF-b. Further: nearly all actives have a fitted effect of over 65% in size. Conditions: HepG2 CAGA-GFP TGF-b/SMAD3 reporter, GFP fluorescence, 18 h, TGF-beta stimulated, 500 pg/mL final; series mostly up to 46.1 µM. An outline of the steps:
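TGF-beta reporter screen: HEPG2 CAGA-GFP, 1% FBS, 500 pg/mL TGF-beta final, 18 h; per-cell GFP summed per well; curves fitted and categorized by class.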
A general note: qHTS replaces the single test concentration by a dilution series.
Turning to `COc1ccc(OCC(=O)Nc2cccc(C(=O)OCc3cc(=O)n4nc(C)sc4n3)c2)cc1`, the Potency result is “inactive”.

As to `COc1ccc(C(C)(NC(C)=O)c2nc(-c3ccc(S(C)(=O)=O)cc3)cs2)cc1` (configuration not stated), the Potency entry was “inactive”.

Turning to `CCOC(=O)CN1CCC(c2ccccc2)CC1`, the Potency entry was “inactive”.

Consider `Cc1ccc(NC(=O)c2cc3cc(C)ccc3n2C)cc1`, for which the Potency result was “inactive”.

As to `Cc1c(Cl)cccc1NC(=O)CCS(=O)(=O)c1ccc2c(c1)oc(=O)n2C`, the Potency result was “inactive”.

Turning to `COc1ccccc1C(=O)Nc1ccc(Nc2ccccc2)cc1`, the Potency entry was “inactive”.

Consider `Cc1cccc(NS(=O)(=O)c2ccc(-c3cnc(C4CC4)o3)cc2)c1`, for which the Potency is 11.2 µM (active).

On to `CC(C)CC(=O)Nc1nnc(S(=O)(=O)N(C)c2ccc(Cl)cc2)s1`, for which the Potency entry is “inactive”.

For the compound `O=S(=O)(Nc1cccc2cccnc12)c1cccc2cccnc12`, the Potency is 1.78 µM (active).

Consider `COc1ccccc1CNC(=O)C(=O)NCC(c1cccs1)S(=O)(=O)c1cccs1` (configuration not stated), for which the Potency result was “inactive”.

In the case of `Cc1ccc(NC(=O)C(Cc2ccccc2)NS(=O)(=O)c2ccc3c(c2)oc(=O)n3C)cc1C` (configuration not stated), the Potency result was “inactive”.

Take `CCCCOc1ccc(C(=O)N2CC(=O)Nc3ccc(Br)cc3C2c2ccc(F)cc2)cc1` (configuration not stated): the Potency result was “inactive”.

On to `CCCCN(CC)C(=O)c1c[nH]c2ccc(S(=O)(=O)Nc3cccc(OC)c3)cc2c1=O`, for which the Potency entry is “inactive”.

As to `COc1ccc(CNC(=O)c2cc3c(=O)[nH]c4ccc(C)cc4c3s2)c(OC)c1`, the Potency entry was “inactive”.

As for `CCOC(=O)CNC(=O)c1cc2c(=O)n3cccc(C)c3nc2s1`, the Potency result was “inactive”.

Take `C[C@@H]1C(c2ccc(F)cc2)=NN(c2ccc(Br)cc2)[C@H]1C(=O)N1CCOC1=O`: the Potency was 14.1 µM (active).

`COc1ccc(-c2nc(Cn3c(=O)cc(C)c4c(C)nn(-c5ccccc5)c43)c(C)o2)cc1OC`: the Potency entry is “inactive”.

Take `Cc1csc2nc(COC(=O)c3ccc(NC(=O)COc4ccccc4F)cc3)cc(=O)n12`: the Potency result is “inactive”.

`Cc1ccccc1-c1nc(SCC(=O)N(C)c2ccccc2)c2c(=O)n(C)c(=O)n(C)c2n1`: the Potency result is “inactive”.

On to `Cc1ccc(-n2c(SCC(=O)N3c4ccccc4Sc4ccccc43)nnc2-c2ccncc2)cc1`, for which the Potency result was “inactive”.

As for `CCOc1n[nH]c(-c2ccccc2)n1`, the Potency entry was “inactive”.

With `CS/C(=C\C(=O)c1ccco1)Nc1ccccc1Cl`, the Potency result is “inactive”.

On to `CCCOc1ccc(C(=O)C(CCC(CNCC)C(=O)c2ccc(OCCC)cc2)CNCC)cc1` (configuration not stated), for which the Potency is 3.16 µM (active).

Take `Cc1ccc(Cl)cc1NC(=O)NC1COc2ccccc2C1` (configuration not stated): the Potency entry was “inactive”.

For `CCOc1cc(C(=O)Nc2nnc3n2CCS3)cc(OCC)c1OCC`, the Potency entry was “inactive”.

For the compound `COc1ccc(-c2onc(C)c2C)cc1S(=O)(=O)NCC1CCN(Cc2cccc(F)c2)CC1`, the Potency was 8.91 µM (active).

As for `CC(C)c1ccc(NC(=O)C2CCN(c3nc(-c4ccc(C(C)C)cc4)no3)CC2)cc1`, the Potency result was “inactive”.

For `OCC(O)C(O)C(O)C(O)C=Nc1ccc(/C=C/c2ccnc3ccccc23)cc1` (configuration not stated), the Potency result was “inactive”.

Consider `Cc1ccn2c(Nc3ccc4c(c3)OCCO4)c(-c3ccc(C)s3)nc2c1`, for which the Potency result is “inactive”.

Take `CCOc1ccccc1NC(=O)CCn1cnnn1`: the Potency entry is “inactive”.

In the case of `O=C(CCc1nc(CN2CCN(S(=O)(=O)c3ccc(F)cc3)CC2)no1)N1CCCCC1`, the Potency entry was “inactive”.

As to `CCOC(=O)c1cc2c(=O)n3ccccc3nc2n(CCCOC)c1=NC(=O)C(C)(C)Oc1ccc(Cl)cc1`, the Potency result was “inactive”.

Turning to `CCC1=Nc2cc(C(=O)NCC(C)c3ccccc3)ccc2Sc2ccc(C)cc21` (configuration not stated), the Potency entry is “inactive”.

`O=C(Nc1ccc2ccccc2c1[N+](=O)[O-])c1ccccc1`: the Potency entry was “inactive”.

As to `COc1ccc(C(F)(F)F)cc1NC(=O)c1sc2nc(-c3cccs3)ccc2c1N`, the Potency result was “inactive”.

With `CCC(=O)Nc1ccc(C)cc1-c1nc2ccccc2n(Cc2ccccc2)c1=O`, the Potency entry is “inactive”.

Consider `Cc1ccc([N+](=O)[O-])cc1S(=O)(=O)N1CCCN(C)CC1`, for which the Potency result is “inactive”.

As to `COc1cncc(-c2cnc3sc(NCCc4ccccn4)nn23)c1`, the Potency was 7.94 µM (active).

For the compound `COC(=O)c1c(NC(=O)c2cc(=O)c3c(C)cc(C)cc3o2)sc2c1CCCC2`, the Potency entry is “inactive”.

Take `COc1ccc(C2NC(=O)N(C)C3=C2C(=O)N(c2ccc(C(=O)O)cc2)C3)cc1` (configuration not stated): the Potency result was “inactive”.

For `CCCCc1nn2c(=O)cc(COC(=O)c3cccc(NC(=O)COc4ccccc4)c3)nc2s1`, the Potency entry was “inactive”.

In the case of `CCC(=O)Nc1ccc(Nc2nc(Cl)nc(Nc3ccc(NC(=O)CC)cc3)n2)cc1`, the Potency entry is “inactive”.

With `Cc1ccc(C)c(N2CCN(S(=O)(=O)c3ccc4c(c3)oc(=O)n4C)CC2)c1`, the Potency result is “inactive”.

For the compound `COc1cccc(-c2n[nH]c3c2C(c2cccc(O)c2)N(C)C3=O)c1` (configuration not stated), the Potency result is “inactive”.

Turning to `CCOc1ccc(OCCSc2nc3ccccc3n2CC(=O)O)cc1`, the Potency result was “inactive”.

Regarding `COc1cc(SC#N)ccc1N=Cc1c(C)[nH]n(-c2ccc(C)cc2)c1=O`, the Potency was 10 µM (active).

Turning to `c1ccc(C2CNCc3c2ccc2ccccc32)cc1` (configuration not stated), the Potency was 12.6 µM (active).

Take `O=C(c1snnc1-c1ccccc1)N1CCOCC1`: the Potency entry was “inactive”.

For the compound `CCOC(=O)c1cc(OC(=O)c2ccccc2Cl)n(-c2ccccc2)n1`, the Potency entry was “inactive”.

With `CCOC(=O)c1c(S(=O)(=O)NCC(=O)Nc2ccc(Cl)c(C(F)(F)F)c2)c(C)n(C)c1C`, the Potency was 11.2 µM (active).

For `CCOc1ccc(NC(=O)c2c(NC(=O)Cc3ccccc3)sc3c2CCCCC3)cc1`, the Potency entry is “inactive”.

Turning to `CC1CC(C)CN(CCOc2cccc3ccccc23)C1` (configuration not stated), the Potency result was “inactive”.

Turning to `COc1ccc(OC)c(-c2csc(-c3c(N)c(C(=O)c4ccccc4)n4ccccc34)n2)c1`, the Potency entry is “inactive”.

For `COc1ccc(CS(=O)/C(Cl)=C(/Cl)C(=O)Nc2ccc(OC)nc2)cc1` (configuration not stated), the Potency is 3.16 µM (active).

For the compound `Cc1ccccc1Cn1nc(C)c(NC(=O)c2cc(-c3ccc(F)cc3)on2)c1C`, the Potency result was “inactive”.

Take `CCc1cccc(CC)c1NC(=S)NCc1ccc2[nH]c(C)cc2c1`: the Potency result was “inactive”.

Turning to `CC(C)C12CN3CC(C(C)C)(CN(C1)C3c1ccc(OCc3ccccc3)cc1)C2=O` (configuration not stated), the Potency entry is “inactive”.
